The results in this text go back to PubChem BioAssay (NCATS).

A short description of assay [1]: Primary qHTS for inhibitors of nuclear receptor binding SET domain protein 2 (NSD2) in an RCH-ACV wild type WT cells (2C) (AID 1645877; note: nearly all actives have a fitted effect of over 70% in size; note: potency is the fitted concentration of half-maximal effect). (In qHTS, concentration-response curves come from the screen itself.)
Assay [2] addresses Catechol O-methyltransferase (Homo sapiens) (UniProt P21964). Kind of assay: Confirmatory Screen for Target Class Profiling of Small Molecule Inhibitors of Methyltransferases (AID 1745852; calls by dose curve; note: potency is the fitted concentration of half-maximal effect; for activity change, negative = inhibition: % is set by controls: 0 for no effect and ±100 for the full control effect). The following applies: MTase-Glo luminescence, SAH detection, recombinant enzyme; measured here: COMT max response; stronger effect = lower value.
Assay [3] addresses Guanidinoacetate N-methyltransferase (Homo sapiens) (UniProt Q14353). The assay is described as above. The following applies: activity change, negative = inhibition: at 57.3 µM (top of the series) unless noted.
Assay [4] addresses Nicotinamide N-methyltransferase (Homo sapiens) (UniProt P40261). The assay is described as above. As to conditions: MTase-Glo luminescence, SAH detection, recombinant enzyme; measured here: NNMT max response; stronger effect = lower value.
In assay [5] the target is Phenylethanolamine N-methyltransferase (Homo sapiens) (UniProt P11086). The assay is described as above. As to conditions: MTase-Glo luminescence, SAH detection, recombinant enzyme; measured here: PNMT max response; stronger effect = lower value.
Chain of Phenylethanolamine N-methyltransferase (Homo sapiens) (P11086 whole entry, looked up): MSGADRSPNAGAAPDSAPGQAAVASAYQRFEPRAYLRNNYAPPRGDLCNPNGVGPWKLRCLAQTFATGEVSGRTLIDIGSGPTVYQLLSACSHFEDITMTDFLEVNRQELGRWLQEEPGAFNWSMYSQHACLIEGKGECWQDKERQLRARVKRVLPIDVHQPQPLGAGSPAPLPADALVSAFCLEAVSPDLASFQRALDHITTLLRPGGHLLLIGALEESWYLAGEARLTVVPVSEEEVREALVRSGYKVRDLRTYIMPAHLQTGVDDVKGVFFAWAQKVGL
Assay [6] has as its target Glutathione peroxidase 1 (Homo sapiens) (UniProt P07203). The experiment in a line: Primary qHTS Assay for Inhibitors of Recombinant Selenoprotein Glutathione Peroxidase 1 (GPX1) (AID 1845191). Note: nearly all actives have a fitted effect of over 65% in size. Note: potency is the fitted concentration of half-maximal effect. The method, boiled down: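 GR-coupled readout: NADPH consumption tracked by fluorescence, ex 340/em 450 nm, at t=0 and after 15 min at RT. Final mix 10 nM GPX1, 1 mM GSH, 0.5 mM CHP, 0.5 mM NADPH, 100 nM GR, 0.01% BSA, following 30 min enzyme–compound preincubation.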

The target in assay [7] is Phospholipid hydroperoxide glutathione peroxidase GPX4 (Homo sapiens) (UniProt P36969). Kind of assay: Primary qHTS Assay for Inhibitors of Recombinant Selenoprotein Glutathione Peroxidase 4 (GPX4) (AID 1845192). For activity change, negative = inhibition: % is set by controls: 0 for no effect and ±100 for the full control effect. Note: nearly all actives have a fitted effect of over 65% in size. In short, it runs like this: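 Steps: GPX4 plus compound, 30 min RT; add GR/GSH/NADPH master mix; start with cumene hydroperoxide; read 340/450 nm fluorescence at 0 and 15 min. Finals were 200 nM GPX4, 1 mM GSH, 0.5 mM CHP, 0.5 mM NADPH, 100 nM GR.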
Chain of Phospholipid hydroperoxide glutathione peroxidase GPX4 (Homo sapiens) (P36969 whole entry, looked up): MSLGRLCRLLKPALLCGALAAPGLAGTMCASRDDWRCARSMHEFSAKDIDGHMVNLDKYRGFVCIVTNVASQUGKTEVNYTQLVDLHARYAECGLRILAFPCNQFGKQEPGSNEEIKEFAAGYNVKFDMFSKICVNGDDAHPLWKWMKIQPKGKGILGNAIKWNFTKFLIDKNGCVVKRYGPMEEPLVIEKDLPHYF

In assay [8] the target is Luciferin 4-monooxygenase (Photinus pyralis) (UniProt P08659). Kind of assay: Primary firefly luciferase (FLuc) qHTS assay for identification of artifact compounds. (AID 1845220).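 For activity change, negative = inhibition: plate controls were DMSO vehicle for no effect and no enzyme for full effect.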 Note: nearly all actives have a fitted effect of over 60% in size. In short, it runs like this:
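Titrated compounds were incubated 15 min at RT, protected from light, with luciferin and ATP at 10 uM; reaction started with 10 nM FLuc, luminescence imaged at 5 min, and concentration-response fitted by Hill equation.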

The subject of assay [9] is Nanoluciferase (engineered Oplophorus gracilirostris luciferase). The experiment in a line: Primary Nanoluciferase (NLuc) qHTS assay for identification of artifact compounds. (AID 1845222).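 Note: NLuc secreted into diluted conditioned medium of S16 cells; 0% = DMSO and -100% = no enzyme.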 In short, it runs like this: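 qHTS format, against NLuc in S16 cell-conditioned medium. Nano-Glo substrate 1:100 was added after 15 min at room temperature. Luminescence was taken after a further 5 min.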

A short description of assay [10]: Primary redox qHTS assay for identification of artifact compounds. (AID 1845223).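 Note: 0% = DMSO and 100% = reference compound.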 The method, boiled down:
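Redox-cycling detection via DTT (250 uM final) oxidation coupled to Amplex Red (25 uM)/HRP (250 mU/mL) in HBSS. 15 min preincubation plus 30 min after DTT, room temperature. Ex/Em 525/598 nm; 4-parameter Hill fit against DMSO and 10 uM DA3003.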

Assay [11] can be described thus: Primary fluorescence-based thiol-reactive (MSTI) qHTS assay for identification of artifact compounds. (AID 1845221). Note: nearly all actives have a fitted effect of over 65% in size. Note: potency is the fitted concentration of half-maximal effect. In short, it runs like this: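 qHTS titration of compound; 4 uM MSTI, PBS pH 7.4, 2% DMSO; 1 h RT, dark; fluorescence 525/598 nm; normalized to Acetyl-MSTI and MSTI; 4-parameter Hill fit.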

Each structure is given as a SMILES string. Results filed as inconclusive are left out. Activity calls are given as the source filed them. Unless noted, calls come from the whole dose curve; as a rule, active = well fitted curve in the direction sought with a large enough effect; inconclusive = small, poorly fitted or top-dose-only effect, or another doubt; inactive = no such curve, though single readings can be large; an effect the other way counts as inactive or inconclusive.

Chain of Catechol O-methyltransferase (Homo sapiens) (P21964 whole entry, looked up): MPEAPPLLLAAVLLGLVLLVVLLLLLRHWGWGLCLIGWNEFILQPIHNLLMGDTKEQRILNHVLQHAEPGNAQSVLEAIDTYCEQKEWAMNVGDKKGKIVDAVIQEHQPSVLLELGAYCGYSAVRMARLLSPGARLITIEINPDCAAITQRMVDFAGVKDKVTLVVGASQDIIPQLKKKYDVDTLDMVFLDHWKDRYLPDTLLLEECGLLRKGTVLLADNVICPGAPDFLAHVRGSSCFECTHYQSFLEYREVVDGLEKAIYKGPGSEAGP
Chain of Glutathione peroxidase 1 (Homo sapiens) (P07203 whole entry, looked up): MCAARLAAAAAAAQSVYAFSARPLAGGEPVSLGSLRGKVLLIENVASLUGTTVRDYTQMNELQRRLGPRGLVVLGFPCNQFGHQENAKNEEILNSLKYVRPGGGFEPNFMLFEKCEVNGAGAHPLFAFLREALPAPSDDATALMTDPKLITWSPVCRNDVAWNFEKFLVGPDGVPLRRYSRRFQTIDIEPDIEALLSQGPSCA
Chain of Nicotinamide N-methyltransferase (Homo sapiens) (P40261 whole entry, looked up): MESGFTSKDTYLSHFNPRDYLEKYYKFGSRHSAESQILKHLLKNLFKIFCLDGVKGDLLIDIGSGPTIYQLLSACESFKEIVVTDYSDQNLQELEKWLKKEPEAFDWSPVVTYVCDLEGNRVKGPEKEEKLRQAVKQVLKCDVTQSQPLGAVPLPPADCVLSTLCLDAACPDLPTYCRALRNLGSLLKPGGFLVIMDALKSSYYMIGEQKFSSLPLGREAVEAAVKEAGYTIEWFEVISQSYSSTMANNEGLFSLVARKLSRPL

`C=C1C(=O)O[C@@H]2/C=C(\C)C(=O)/C=C/[C@](C)(O)C[C@@H](OC(=O)C(C)C)[C@@H]12`: the Potency in assay [1] is 0.284 µM (active). Further, the activity in assay [2] is -80.2%; in assay [4], -1.46%; in assay [5], -0.934%. For the same compound, the activity change, negative = inhibition in assay [3] was -3.22%. Also, the Potency result in assay [6], in [7], in assay [8], in assay [9] and in assay [10] was “inactive” throughout.
In the case of `O=C(/C=C/c1ccccc1)OC[C@]12O[C@H]1[C@@H](O)[C@@H]1C=CO[C@@H](O[C@@H]3O[C@H](CO)[C@@H](O)[C@H](O)[C@H]3O)[C@@H]12`, the Potency result in [1], in [6], in [7], in assay [8], in assay [9] and in [10] was “inactive” in each case. Moreover, the results for the activity in assay [2], in assay [4] and in assay [5] were -55.2%, -5.73% and -4.62%, respectively. In [3], the activity change, negative = inhibition is -7.11% [at 29.8 µM].
For `C=C1C(=O)OC2/C=C(\CO)CC/C=C(\C=O)CC(OC(=O)CC(C)C)C12` (stereo not given), the Potency in assay [1] is 2.26 µM (active); in assay [11], 16.5 µM (active). Also, the values for the activity in assay [2], in [4] and in [5] were -71%, -4.38% and -2.45%, respectively. For the same compound, the activity change, negative = inhibition in [3] is -0.648%. Also, the Potency result in assay [6], in assay [8] and in [9] was “inactive” throughout.
As to `CN1CCN(C(=O)c2ccc3cc(CCNc4ncnc5ccc(C#N)cc45)ccc3c2)CC1`, the Potency in [1] is 1.32 µM (active). Also, the figures for the activity in [2], in assay [4] and in assay [5] were -7.48%, -11.9% and -8.1%, respectively. Further, in assay [3], the activity change, negative = inhibition is -3.33%. Besides, the Potency entry in assay [6], in assay [8], in assay [11] and in assay [9] was “inactive” throughout.
With `Cc1ncc(CCCN(C)C)cc1Nc1ncc2c(n1)-c1ccc(C(F)(F)F)cc1NC(=S)C2`, the figures for the Potency in [1] and in assay [6] were 0.129 µM (active) and 12.8 µM (active), respectively. In addition, the values for the activity in assay [2], in assay [4] and in assay [5] were -3.05%, -20.1% and -4.31%, respectively. The activity change, negative = inhibition in assay [3] amounted to 2.13%. The Potency result in [7], in assay [8], in assay [9] and in assay [10] was “inactive” throughout.
For the compound `Cc1cc(N(C)C)ccc1-c1nc2ccc(-c3nc4ccc(N5CCN(C)CC5)cc4[nH]3)cc2[nH]1`, the Potency in [1] is 0.258 µM (active); in assay [11] it was 2.38 µM (active). The activity in assay [2] was -4.96%; in [4], -5.28%; in [5], -3.42%. In addition, in assay [3], the activity change, negative = inhibition is 0%. Also, the Potency entry in [6] and in assay [9] was “inactive” throughout.
For `CCN(CC)c1ccc2c(O)c(C=Nc3ccc(CC(=O)O)c(-c4c5c(nc6ccccc46)CCC(C(=O)NN)C5)c3)c(=O)oc2c1` (stereo not given), the Potency in assay [1] is 4.59 µM (active); in assay [3] it was 34.1 µM (active). For the same compound, the values for the activity in assay [2], in [4] and in [5] were -17%, -14% and -22%, respectively. Moreover, the Potency entry in assay [6], in assay [7], in assay [9] and in assay [10] was “inactive” in each case.
On to `CC1(C)CC[C@]2(C(=O)O[C@@H]3O[C@H](CO)[C@@H](O)[C@H](O)[C@H]3O)CC[C@]3(C)C(=CCC4[C@@]5(C)C[C@@H](O)[C@H](O)C(C)(C)C5CC[C@]43C)C2[C@@H]1O` (stereo not given in full), for which the Potency result in [1], in [6], in assay [7], in assay [8], in assay [9] and in assay [10] was “inactive” in each case. In addition, the values for the activity in assay [2], in assay [4] and in assay [5] were -85.2%, -0.101% and -0.0843%, respectively. Moreover, the activity change, negative = inhibition in [3] is -2.23% [at 19.1 µM].
Turning to `CC1=CC(=O)CC(C)(C)C1CCC(C)O[C@@H]1O[C@H](CO[C@@H]2OC[C@@H](O)[C@H](O)[C@H]2O)[C@@H](O)[C@H](O)[C@H]1O` (stereo not given in full), the Potency entry in assay [1], in assay [6], in assay [7], in [8], in assay [9] and in assay [10] was “inactive” in each case. Besides, the activity in assay [2] is -54.5%; in assay [4], 0.168%; in assay [5], 0.0687%. Moreover, the activity change, negative = inhibition in [3] came out at 0% [at 29.8 µM].
In the case of `COc1cc(NC(=O)Nc2cccc(CNC(=O)O[C@H]3CCOC3)c2)ccc1-c1cnco1`, in assay [1], the Potency was 0.728 µM (active). Further, the activity in [2] is -5.78%; in [4], -9.19%; in assay [5], -5.11%. Further, the activity change, negative = inhibition in [3] was -0.888%. Also, the Potency entry in [6], in assay [7], in [8], in [11], in assay [9] and in assay [10] was “inactive” each time.
As to `COc1cc2nc(N3CCCC3)nc(NCCCCCN3CCCC3)c2cc1OC`, the Potency in assay [1] is 5.15 µM (active). The figures for the activity in assay [2], in assay [4] and in assay [5] were -4.52%, -30.1% and -0.684%, respectively. Further, in assay [3], the activity change, negative = inhibition is 0.888%. The Potency result in assay [8], in assay [11], in assay [9] and in assay [10] was “inactive” each time.
